Assay outcomes deposited in PubChem BioAssay by several laboratories.
Only some compounds are listed: those with a hit (about 5.4% of all), similar ones and a draw of the others.
Exocytosis inh: lytic granule exocytosis inhibition | TALL-104 LAMP-1 surface exposure, flow cytometry; cells stimulated with thapsigargin and PMA | inhibition, % at 10 µM | 360,000 compounds, 0.66% hits | AID 651702;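 active = inhibition above about 55%, limit read from the data; inconclusive = no clear call, values can overlap the other calls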
SMARCA2 activ: SMARCA2 function activation, primary screen | MG213 cells, MMTV-luciferase reporter, dexamethasone, overnight | activation, % at 9.1 µM | 370,000 compounds, 1% hits | AID 652017; in the data active = activation above about 7.8%;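 note: 0% = vehicle wells and 100% = reference activator wells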
ALR inh: blocks human ALR sulfhydryl oxidase activity. P55789. purified ALR, DTT oxidation, H2O2 HRP-luminol luminescence. inhibition, % (concentration not given with the values). 290,000 compounds, 3.8% hits. AID 485317;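 active = mean replicate inhibition above about 79%, with every replicate also reaching it, limit read from the data; inconclusive = only one of the two criteria met; inactive = mean below limit and not every replicate reaching it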
Target sequence (P55789 whole entry, looked up): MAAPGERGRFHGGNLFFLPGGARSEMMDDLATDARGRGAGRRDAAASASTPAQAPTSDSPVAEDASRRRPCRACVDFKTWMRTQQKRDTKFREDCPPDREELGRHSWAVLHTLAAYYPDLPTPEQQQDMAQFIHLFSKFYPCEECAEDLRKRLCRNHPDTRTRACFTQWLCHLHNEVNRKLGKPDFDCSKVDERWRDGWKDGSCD
PfM18AAP inh: PfM18AAP enzyme inhibition. recombinant PfM18AAP, H-Glu-NHMec fluorogenic cleavage. inhibition, % at 7.35 µM. 290,000 compounds, 1.2% hits. AID 1822;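 active = inhibition above the campaign mean inhibition over all tested compounds plus 3 SD, cut at about 28% in these data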;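 note: 0% = plate median of test compound wells and 100% = 2 mM ZnCl2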
GASC-1 inh: blocks human GASC-1 demethylase activity; Q9H3R0; AID 2099; GST-JMJD2C(1-420) H3K9me3 demethylation, DELFIA europium; inhibition, % at 2.35 µM; 330,000 compounds, 0.069% hits;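 active = more than half of a compound's replicate wells show inhibition beyond 50%, single wells judged on their own value; inconclusive = some, but no more than half, of replicates pass 50% inhibition; inactive = no replicate passes 50% inhibition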;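 note: signal counts dimethyl H3K9 product captured on neutravidin plate; 0% = median of DMSO wells and 100% = 0.3 times that DMSO median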
Target sequence (Q9H3R0 1-420 limits assumed): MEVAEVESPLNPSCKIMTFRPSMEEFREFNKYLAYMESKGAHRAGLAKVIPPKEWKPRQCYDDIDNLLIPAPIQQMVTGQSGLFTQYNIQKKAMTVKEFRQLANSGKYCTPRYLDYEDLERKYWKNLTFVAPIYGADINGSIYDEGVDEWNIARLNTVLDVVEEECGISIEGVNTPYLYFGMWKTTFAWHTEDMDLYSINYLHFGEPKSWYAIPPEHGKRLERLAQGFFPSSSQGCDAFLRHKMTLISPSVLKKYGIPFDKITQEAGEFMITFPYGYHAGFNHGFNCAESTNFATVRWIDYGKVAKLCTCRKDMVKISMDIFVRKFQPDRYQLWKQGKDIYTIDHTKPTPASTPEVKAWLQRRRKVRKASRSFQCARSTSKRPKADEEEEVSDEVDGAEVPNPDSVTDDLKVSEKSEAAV
beta cell repl: MIN6 beta-cell proliferation induction; proliferation, % at 10 µM; 330,000 compounds, 0.29% hits; MIN6 cells proliferation, ATPlite luminescence, 48 h; cells starved in 0.2% serum; 100% = growth in 10% serum;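 active = compounds whose signal lies at least 3.5 SD above the mean of all wells on their plate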;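 note: 0% = DMSO-treated cells in low-serum medium and 100% = 10% serum control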
SMARCA2 conf: SMARCA2 activation, confirmation screen. shares compounds with SMARCA2 activ. MG213 cells, MMTV-luciferase with dexamethasone, luminescence, overnight; MG213 cells expressing E1A, Rb sequestered; DMSO wells 0%, reference activator 100%. activation, % at 9.1 µM. 3,500 compounds, 30% hits. AID 652260;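 active = activation above its plate's cutoff, the mean activation of tested wells plus 3 SD, cut at about 7.9% in these data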
VP16 Luc act: activates GAL4-VP16 luciferase, flagging SMARCA2 activator hits | shares compounds with SMARCA2 activ | HEK293 GAL4-VP16 pG5luc reporter, luciferase luminescence; scaled: DMSO wells 0%, SAHA wells 100% | activation, % at 9.1 µM | 3,500 compounds, 41% hits;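 active = activation above the solvent-only control well mean plus 3 SD, averaged across control plates, cut at about 5.2% in these data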
The depositor's hits bear a star; u = inconclusive; x = no result given.

SMILES	Exocytosis inh	SMARCA2 activ	ALR inh	PfM18AAP inh	GASC-1 inh	beta cell repl	SMARCA2 conf	VP16 Luc act
Cc1ccc(C2NC(=O)c3[nH]nc(-c4ccccc4)c32)cc1 (stereo unspecified)	x	3.4	x	x	x	x	x	x
Nc1ccc(C(=O)N/N=C/c2cn(Cc3ccccc3)c3ccccc23)cc1	6.4	1.2	-1.0	-1.7	0.1	6.6	x	x
COc1ccc(-c2cc(=O)c3ccccc3s2)cc1	-2.6	8.8*	-6.3	7.0	4.1	-3.6	4.2	9.7*
COCc1ccc(C(=O)N(C)CC2CCCN(CCc3ccc(OC)cc3)C2)o1 (stereo unspecified)	-3.0	9.8*	-1.7	-1.8	-0.1	0.9	4.0	4.8
O=C(CSc1ncnc2scc(-c3ccc(Cl)cc3)c12)Nc1ccccc1-c1ccccc1	x	-5.7	x	x	x	x	x	x
COc1ccc2cc3cc(C(=O)N4CCCC(C)C4)oc3nc2c1 (stereo unspecified)	-3.2	8.8*	-2.4	1.1	0.9	0.0	3.3	9.2*
COC(=O)[C@]12CCCCC=C1N(CCc1ccc(OC)c(OC)c1)C(=O)[C@H](CC(=O)NCc1cccs1)C2	-5.3	-0.2	x	x	x	x	x	x
COc1ccc(CC(=O)O/N=C(\N)c2ccccn2)cc1	1.0	8.0*	5.5	8.5	-5.0	-1.1	-0.6	6.4*
O=c1c2ccccc2sc2c(CO)ccc(NCCN3CCCCC3)c12	34.0	8.6*	x	x	x	x	29.4*	-0.7
COc1ccc(NC(=O)C2C(c3ccc4c(c3)OCO4)=Nc3ccccc3N2C(C)=O)cc1 (stereo unspecified)	15.4	9.2*	x	x	x	x	8.0*	6.4*
CCc1cccc(CC)c1NC(=O)CN1C2CCCC1CC(NC(=O)Nc1cccc(OC)c1)C2 (stereo unspecified)	-2.3	10.7*	x	4.7	2.8	-3.2	-0.6	1.2
O=C(Nc1ccccc1)c1ccc(NCC2CCCO2)c([N+](=O)[O-])c1 (stereo unspecified)	0.2	8.8*	-2.0	-9.1	18.8	-0.8	1.6	3.6
NNc1nc2c(-c3ccc(Cl)cc3)nnn2c2ccccc12	2.1	8.4*	x	23.3	2.0	-5.3	7.2	10.9*
O=C(C1CCCN(S(=O)(=O)c2ccccc2F)C1)N1CCN(Cc2ccccc2)CC1 (stereo unspecified)	x	-0.1	x	x	x	x	x	x
CN1/C(=C\C(=O)c2cccc([N+](=O)[O-])c2)Sc2ccccc21	30.6	6.2	-12.5	12.0	-16.7	0.0	x	x
O=C(Cc1csc(Nc2nc(=S)[nH]c3ccccc23)n1)NCCCN1CCN(c2ccccc2F)CC1	84.4*	15.3*	-9.8	15.6	-3.8	-6.6	9.6*	2.2
COc1ccc(C2NC(=O)c3sc(=S)n(-c4ccccc4)c3N2)cc1 (stereo unspecified)	0.0	-0.3	64.3	-0.4	4.6	-3.5	x	x
COc1ccc(-c2cc(=O)c3cccc(CC(=O)O)c3o2)cc1	x	-1.4	x	x	x	x	x	x
CN(C)Cc1cc(O)c(CN(C)C)cc1O	3.9	8.0*	x	27.6	3.0	-4.0	6.9	2.1
CC(C)C[C@H]1COc2cc(F)ccc2S(=O)(=O)N1C	x	-1.6	x	x	x	x	x	x
CCCC(CCC)=NNC(=O)c1ccccc1F	-3.8	8.2*	-4.8	-0.6	-0.5	-2.4	-1.2	0.7
Nc1nn(-c2ccccc2)c(N)c1N=Nc1ccccc1	-0.7	14.6*	20.0	-6.0	-3.3	0.0	7.4	26.7*
O=C(CSc1nnc(COc2ccccc2)n1-c1ccc(Cl)cc1)Nc1ccccc1-c1ccccc1	x	-7.4	x	x	x	x	x	x
CCOCCn1c(SCCc2ccccc2)nc2c1c(=O)[nH]c(=O)n2C	-1.6	0.7	8.1	7.0	34.7	4.2	x	x
S=C1NC[C@H](Cc2ccccc2)N1CC1CCN(CCCC2CCCCC2)CC1	x	1.2	x	x	x	x	x	x
SMILES	Exocytosis inh	SMARCA2 activ	ALR inh	PfM18AAP inh	GASC-1 inh	beta cell repl	SMARCA2 conf	VP16 Luc act
COc1ccc(-c2nc3nc(C)c(Cc4ccccc4)c(=O)n3[nH]2)cc1	0.7	8.1*	44.4	2.9	4.5	-2.3	2.6	3.4
COC(=O)c1cc(C2(c3c[nH]c4ccccc34)CCN(C(=O)OC(C)(C)C)CC2)n2ccccc12	x	1.1	x	x	x	x	x	x
CC(C)Oc1ccc(CNC(=O)c2ccc3c(c2)N(C)CCS3)cc1	3.1	1.3	11.6	6.0	1.3	-2.2	x	x
NC(=O)c1sc2nc(-c3ccccc3)ccc2c1N	4.3	8.1*	-3.5	24.3	-3.0	-3.6	6.8	10.5*
O=C(O)c1cccc(NC2=Nc3cccc4cccc2c34)c1	-2.1	9.9*	12.2	0.3	1.6	-2.1	10.4*	9.4*
COc1ccc(-c2nc3ccccc3s2)cc1NC(C)=O	6.7	9.7*	-8.4	-7.0	4.3	-0.3	6.9	13.5*
CCn1cc(CNC(=O)NC2CCCCC2)c(C)n1	3.6	11.9*	-7.4	-6.4	-8.8	-1.2	3.1	3.8
Fc1ccc(NCc2cn3ccccc3n2)cc1	0.0	9.7*	60.6	-4.2	-14.2	-2.2	7.5	6.3*
COc1cccc(C2C3=C(CC(C)(C)CC3=O)Nc3cc4c(cc32)OCO4)c1 (stereo unspecified)	0.3	-1.7	54.2	-3.2	-1.9	-2.4	x	x
CCOc1ccc(-c2nnc(NC(=O)Cc3cc(OC)c(OC)c(OC)c3)o2)cc1	-0.9	8.4*	-4.2	7.0	-8.1	0.2	0.4	4.0
CCCCCCCCN1CCS(=O)(=O)N(Cc2ccc(F)cc2)C(C(=O)OC)C1 (stereo unspecified)	x	-0.4	x	x	x	x	x	x
N#Cc1c(-c2ccccc2)nc(N2CCN(Cc3ccccc3)CC2)[nH]c1=O	0.8	-3.2	2.5	9.8	3.0	-1.9	x	x
CCC(C)c1ccc(OCCN2CCCC2)cc1 (stereo unspecified)	-1.5	9.2*	-11.9	1.9	-14.6	0.0	2.7	1.1
CC(C)CN1C(=O)[C@]2(CC(=O)N(C)C2c2ccccc2)c2cc(-n3cc(CN(C)C)nn3)ccc21 (stereo partly specified)	x	-0.8	x	x	x	x	x	x
COc1ccc([N+](=O)[O-])cc1NC(=O)c1ccc(-n2nc(C)cc2C)cc1	-2.0	-2.4	-3.9	-2.6	2.5	-1.0	x	x
C#CCN(C[C@@H]1[C@@H](OC(=O)NCc2ccco2)[C@@H](OC(=O)NCc2ccco2)CN(C(=O)OC(C)C)N1C(=O)OC(C)C)S(=O)(=O)c1ccc(C)cc1	5.3	-1.2	x	x	x	x	x	x
Cc1cc(C)n(-c2ccc(Oc3ccccc3)c(S(=O)(=O)O)c2)n1	-2.2	-4.4	8.3	-2.0	0.6	0.3	x	x
